The whole screen tested about 5,500 compounds, of which about 2,000 (36%) were called active. Another 18% or so got no clear call; they are omitted. Rule as the data show it: active = normalized growth mostly below about 0.91 (no sharp cut-off); inconclusive = no clear call, values can overlap the other calls; inactive = mostly above about 0.92. Some of the results follow.
Test: chemical genetic growth profiling, strain panel (AID 1159580);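 also: tested at 20 µM; growth read once vehicle control cultures reached saturation at 30 °C; 1 = growth at the plate median or of vehicle wells; lower values mean less growth of the strain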
Settings: growth OD

Measured: normalized growth

Cc1cc(C)c2c(-n3cccc3)c(C(=O)c3ccc(Cl)cc3)sc2n1
inactive: S. cerevisiae deletion strains, locus YAL013W, strain DEP1, active compounds read low 0.996 | S. cerevisiae deletion strains, locus YBR229C, strain ROT2, active compounds read low 1.01 | S. cerevisiae deletion strains, locus YCL061C, strain MRC1, active compounds read low 1 | S. cerevisiae deletion strains, locus YDL101C, strain DUN1, active compounds read low 0.979 | S. cerevisiae deletion strains, locus YDR150W, strain NUM1, active compounds read low 0.9 | S. cerevisiae deletion strains, locus YEL061C, strain CIN8, active compounds read low 1 | S. cerevisiae deletion strains, locus YGR078C, strain PAC10, active compounds read low 1.01 | S. cerevisiae deletion strains, locus YGR229C, strain SMI1, active compounds read low 0.99 | S. cerevisiae deletion strains, locus YHR030C, strain SLT2, active compounds read low 0.884 | S. cerevisiae deletion strains, locus YHR087W, strain rtc3, active compounds read low 0.98 | S. cerevisiae deletion strains, locus YJL187C, strain SWE1, active compounds read low 1.01 | S. cerevisiae deletion strains, locus YJR043C, strain POL32, active compounds read low 1.01 | S. cerevisiae deletion strains, locus YJR075W, strain HOC1, active compounds read low 0.987 | S. cerevisiae deletion strains, locus YLR039C, strain RIC1, active compounds read low 0.903 | S. cerevisiae deletion strains, locus YLR058C, strain SHM2 (second series), active compounds read low 1.01 | S. cerevisiae deletion strains, locus YLR085C, strain ARP6, active compounds read low 0.961 | S. cerevisiae deletion strains, locus YLR262C, strain YPT6, active compounds read low 0.95 | S. cerevisiae deletion strains, locus YML094W, strain GIM5, active compounds read low 0.935 | S. cerevisiae deletion strains, locus YMR219W, strain ESC1, active compounds read low 1.01 | S. cerevisiae deletion strains, locus YMR263W, strain SAP30, active compounds read low 0.997 | S. cerevisiae deletion strains, locus YMR307W, strain GAS1, active compounds read low 0.891 | S. cerevisiae deletion strains, locus YNL153C, strain GIM3, active compounds read low 0.984 | S. cerevisiae deletion strains, locus YNL298W, strain CLA4 (second series), active compounds read low 0.984 | S. cerevisiae deletion strains, locus YNL322C, strain KRE1, active compounds read low 0.997 | S. cerevisiae deletion strains, locus YNR030W, strain Alg12, active compounds read low 0.95 | S. cerevisiae deletion strains, locus YPL055C, strain LGE1, active compounds read low 0.957 | S. cerevisiae deletion strains, locus YPL241C, strain CIN2, active compounds read low 1 | S. cerevisiae deletion strains, locus YPR135W, strain CTF4, active compounds read low 0.893 | S. cerevisiae strains, strain wild type, active compounds read low 0.986

Source: PubChem BioAssay AID1159580 (chemical genetic matrix, 2015)
